# Records with an inconclusive call do not appear. A call without a number means that no potency is given here. The source made the active and inactive calls. The call rests on the fitted dose curve; in most records, active means well fitted inhibition curve with a large enough effect; inconclusive means small, poorly fitted or top-dose-only effect; inactive means flat fitted curve, though single readings scatter.
# What was measured:
# Assay in all cases: qHTS profiling for inhibitors of Plasmodium falciparum proliferation (AID 504749); further: nearly all actives have a fitted effect of over 60% in size
# Details in all cases: P. falciparum in erythrocytes, SYBR Green DNA, 72 h; series mostly up to 28.7 µM
# AA1029 = tested on: AA1029
# Summary of the method: (§1)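 Parasite proliferation within erythrocytes, 72 h exposure. Endpoint: SYBR Green I fluorescence after overnight lysis at room temperature. Controls: 0.29 uM artemisinin, DMSO.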
# ATS95 = tested on: ATS95
# Summary of the method: as §1
# C2A = tested on: C2A
# Summary of the method: as §1
# CP211 = tested on: CP211
# Summary of the method: as §1
# CP215 = tested on: CP215
# Summary of the method: as §1
# CP217 = tested on: CP217
# Summary of the method: as §1
# CP250 = tested on: CP250
# Summary of the method: as §1
# CP252 = tested on: CP252
# Summary of the method: as §1
# CP256 = tested on: CP256
# Summary of the method: as §1
# CP265 = tested on: CP265
# Summary of the method: as §1
# CP268 = tested on: CP268
# Summary of the method: as §1
# CP297 = tested on: CP297
# Summary of the method: as §1
# CP315 = tested on: CP315
# Summary of the method: as §1
# CP325 = tested on: CP325
# Summary of the method: as §1
# CP329 = tested on: CP329
# Summary of the method: as §1
# N140 = tested on: N140
# Summary of the method: as §1
# PAD = tested on: PAD
# Summary of the method: as §1
# SC27B = tested on: SC27B
# Summary of the method: as §1
# TAB113 = tested on: TAB113
# Summary of the method: as §1
# TAB165 = tested on: TAB165
# Summary of the method: as §1
# Potency means the concentration at half of the fitted maximal effect.
SMILES,Potency (AA1029),Potency (ATS95),Potency (C2A),Potency (CP211),Potency (CP215),Potency (CP217),Potency (CP250),Potency (CP252),Potency (CP256),Potency (CP265),Potency (CP268),Potency (CP297),Potency (CP315),Potency (CP325),Potency (CP329),Potency (N140),Potency (PAD),Potency (SC27B),Potency (TAB113),Potency (TAB165)
CC(O)C(N)C(=O)O (centres undefined),inactive,inactive,inactive,inactive,inactive,inactive,inactive,inactive,inactive,inactive,inactive,inactive,inactive,inactive,inactive,inactive,inactive,inactive,inactive,inactive
Cc1ccc(S(=O)(=O)NC(=O)NC(C)Cc2ccccc2)cc1 (centres undefined),inactive,inactive,inactive,inactive,inactive,inactive,inactive,inactive,inactive,inactive,inactive,inactive,inactive,inactive,inactive,inactive,inactive,inactive,inactive,inactive
CO/N=C(/C(=O)N[C@@H]1C(=O)N2C(C(=O)O)=C(C[n+]3ccc(N)n3CCO)CS[C@H]12)c1csc(N)n1,inactive,inactive,inactive,inactive,inactive,inactive,inactive,inactive,inactive,inactive,inactive,inactive,inactive,inactive,inactive,inactive,inactive,inactive,inactive,inactive
CCCCC/C(C=O)=C/c1ccccc1,inactive,inactive,inactive,inactive,inactive,inactive,inactive,inactive,inactive,inactive,inactive,inactive,inactive,inactive,inactive,inactive,inactive,inactive,inactive,inactive
CO[C@H]1OC2O[C@@]3(C)CC[C@H]4[C@H](C)CC[C@@H]([C@H]1C)[C@@]24OO3 (some centres undefined),31.6 nM (active),25.1 nM (active),35.5 nM (active),75.7 nM (active),30.1 nM (active),31.6 nM (active),63.1 nM (active),31.6 nM (active),12.6 nM (active),3.2 nM (active),21.3 nM (active),23.9 nM (active),95.3 nM (active),15.1 nM (active),60.1 nM (active),12.6 nM (active),20 nM (active),14.1 nM (active),11.2 nM (active),22.4 nM (active)
CNC1C(O)C(OC2C(N)CC(N)C(OC3OC(CN)=CCC3N)C2O)OCC1(C)O (centres undefined),inactive,inactive,inactive,inactive,inactive,inactive,inactive,inactive,inactive,inactive,inactive,inactive,inactive,inactive,inactive,inactive,inactive,inactive,inactive,inactive
O=C1CC[C@H](C(=O)N[C@@H]2C[C@H]2c2ccccc2)N1,inactive,inactive,inactive,inactive,inactive,inactive,inactive,inactive,inactive,inactive,inactive,inactive,inactive,inactive,inactive,inactive,inactive,inactive,inactive,inactive
CCCC[C@H](O)c1ccccc1,inactive,inactive,inactive,inactive,inactive,inactive,inactive,inactive,inactive,inactive,inactive,inactive,inactive,inactive,inactive,inactive,inactive,inactive,inactive,inactive
C[C@@H]1C(SC2Cn3cnc[n+]3C2)=C(C(=O)[O-])N2C(=O)[C@H]([C@@H](C)O)[C@@H]12 (some centres undefined),inactive,inactive,inactive,inactive,inactive,inactive,inactive,inactive,inactive,inactive,inactive,inactive,inactive,inactive,inactive,inactive,inactive,inactive,inactive,inactive
CC(c1ncncc1F)[C@](O)(Cn1cncn1)c1ccc(F)cc1F (some centres undefined),inactive,inactive,inactive,inactive,inactive,inactive,inactive,inactive,inactive,inactive,inactive,inactive,inactive,inactive,inactive,inactive,inactive,inactive,inactive,inactive
CN1[C@@H]2CC[C@@H]1CC(OC(=O)[C@H](CO)c1ccccc1)C2 (some centres undefined),inactive,inactive,inactive,inactive,inactive,inactive,inactive,inactive,inactive,inactive,inactive,inactive,inactive,inactive,inactive,inactive,inactive,inactive,,inactive
CC1(C)OC[C@@H]2O[C@@]3(C(=O)O)OC(C)(C)O[C@@H]3[C@@H]2O1,inactive,inactive,inactive,inactive,inactive,inactive,inactive,inactive,inactive,inactive,inactive,inactive,inactive,inactive,inactive,inactive,inactive,inactive,inactive,inactive

# From PubChem BioAssay (NCATS)
